From the antibiotic and cytotoxicity screens of Wong et al. (2023)
Screen size: about 39,000 compounds; about 1,500 (3.8%) were called active. The full list was thinned out, with actives kept by preference.

These compounds were tested on HSkMC (human skeletal muscle cells) (assay: cytotoxicity call (relative viability < 0.9)). Conditions: 10 µM.

SMILES | cytotoxicity call
Cc1c(-c2ccnn2C)cc(C(=O)NCc2ccc(S(C)(=O)=O)cn2)c(=O)n1-c1cccc(C(F)(F)F)c1 | inactive
CO[C@@H]1CN(C)C(=O)c2ccc(NS(C)(=O)=O)cc2OC[C@H](C)N(C(=O)CN(C)C)C[C@@H]1C | inactive
O=C(Nc1cccnc1)c1nc2ncccn2n1 | inactive
COCC#Cc1ccc2c(c1)O[C@H](CN(C)S(=O)(=O)c1cccc(F)c1)[C@H](C)CN([C@H](C)CO)S2(=O)=O | inactive
C[C@@H]1CCCCO[C@H](CN(C)Cc2ccc(C(F)(F)F)cc2)[C@H](C)CN([C@H](C)CO)C(=O)c2cc(NC(=O)Nc3ccc4c(c3)OCO4)ccc2O1 | inactive
COc1ccc(C(=O)NCc2ccc(OCCN(C)C)cc2)cc1OC | inactive
C[C@H](CO)N1C[C@H](C)[C@H](CN(C)C(=O)Nc2cccc(C(F)(F)F)c2)OCc2ccccc2-c2c(n(C)c3ccccc23)C1=O | active
Cc1noc(C)c1S(=O)(=O)N(C)C[C@H]1Oc2ccc(NS(C)(=O)=O)cc2CC(=O)N([C@H](C)CO)C[C@@H]1C | inactive
Cc1noc(C)c1NC(=O)Nc1ccc2c(c1)C(=O)N([C@H](C)CO)C[C@H](C)[C@@H](CN(C)C(=O)Nc1cccc3ccccc13)OCCCC[C@H](C)O2 | inactive
Clc1ccc(-c2cccs2)nn1 | inactive
C[C@H]1CN([C@@H](C)CO)C(=O)Cc2cc(NC(=O)Nc3cccc4ccccc34)ccc2O[C@H]1CN(C)Cc1ccc(C(F)(F)F)cc1 | active
Cc1ccc(S(=O)(=O)Nc2ccc3c(c2)C(=O)N([C@H](C)CO)C[C@@H](C)[C@@H](CN(C)Cc2ccc(C(F)(F)F)cc2)OCCCC[C@@H](C)O3)cc1 | inactive
C[C@@H]1CN([C@@H](C)CO)C(=O)c2cc(NC(=O)Nc3cccc4ccccc34)ccc2O[C@@H]1CN(C)Cc1ccc(Oc2ccccc2)cc1 | active
C[C@@H](O)C#Cc1ccc2c(c1)O[C@@H](CN(C)C(=O)C1CCCCC1)[C@@H](C)CN([C@@H](C)CO)S2(=O)=O | inactive
Cc1noc(C)c1S(=O)(=O)Nc1ccc2c(c1)CC(=O)N([C@@H](C)CO)C[C@@H](C)[C@@H](CN(C)S(=O)(=O)c1ccccc1)O2 | inactive
COc1ccc(S(=O)(=O)Nc2ccc3c(c2)CC(=O)N([C@@H](C)CO)C[C@H](C)[C@H](CN(C)Cc2ccc(Cl)c(Cl)c2)O3)cc1 | active
Cc1ccc(S(=O)(=O)N(C)C[C@@H]2Oc3cc(Br)ccc3S(=O)(=O)N([C@@H](C)CO)C[C@@H]2C)cc1 | inactive
CC(/C=C/C(=O)NO)=C\c1ccccc1OCc1cn(-c2cccc(N(S(=O)(=O)c3ccc(C)cc3)S(=O)(=O)c3ccc(C)cc3)c2)nn1 | active
COc1cccc(NC(=O)N(C)C[C@H]2OCc3ccccc3-c3c(n(C)c4ccccc34)C(=O)N([C@H](C)CO)C[C@H]2C)c1 | inactive
C[C@H](CO)N1C[C@H](C)[C@@H](CN(C)S(=O)(=O)c2ccc(Cl)cc2)Oc2ccc(NC(=O)CCN3CCOCC3)cc2C1=O | inactive
CS(C)(=O)=O | inactive

SMILES | cytotoxicity call
C[C@@H]1CN([C@@H](C)CO)C(=O)Cc2cc(NC(=O)CCCCCC(=O)Nc3ccccc3N)ccc2O[C@@H]1CN(C)CC1CCCCC1 | inactive
C[C@@H]1CN([C@@H](C)CO)C(=O)Cc2cc(NC(=O)Nc3ccc4c(c3)OCO4)ccc2O[C@H]1CN(C)Cc1ccc(C(F)(F)F)cc1 | inactive
COC(=O)C[C@H]1CC[C@H](N)[C@@H](CO)O1 | inactive
C[C@@H]1CN([C@H](C)CO)C(=O)Cc2cc(NC(=O)Nc3ccc(C(F)(F)F)cc3)ccc2O[C@@H]1CN(C)Cc1ccc(Oc2ccccc2)cc1 | active
Cc1noc(C)c1NC(=O)Nc1ccc2c(c1)CC(=O)N([C@H](C)CO)C[C@H](C)[C@H](CN(C)C(=O)NC(C)C)O2 | inactive
C[C@@H]1CCCCO[C@H](CN(C)C(=O)c2ccccc2)[C@@H](C)CN([C@@H](C)CO)C(=O)c2cc(NC(=O)c3ccccc3)ccc2O1 | inactive
C[C@H](CO)N1C[C@H](C)[C@@H](CN(C)C(=O)Nc2cc(F)ccc2F)Oc2cc(/C=C/c3ccccc3)ccc2S1(=O)=O | inactive
C[C@@H]1CCCCO[C@H](CN(C)S(=O)(=O)c2cccs2)[C@@H](C)CN([C@@H](C)CO)C(=O)c2cc(NC(=O)Nc3cccc4ccccc34)ccc2O1 | inactive
Cn1nnc2c1[C@H](COCC1CC1)CN(C(=O)CS(C)(=O)=O)C2 | inactive
C[C@@H]1CN([C@@H](C)CO)C(=O)Cc2cc(NC(=O)Nc3ccc(C(F)(F)F)cc3)ccc2O[C@H]1CN(C)C(=O)Nc1ccc(C(F)(F)F)cc1 | inactive
C[C@@H]1CN([C@H](C)CO)C(=O)c2ccccc2-c2ccccc2CO[C@@H]1CN(C)Cc1ccc(Oc2ccccc2)cc1 | inactive
Cc1ccc2c(Cl)cc(Cl)c(O)c2n1 | inactive
CC(=O)n1cc([C@@H]2C=C(C(=O)N3CCN(Cc4ccccc4)CC3)O[C@H](OCc3ccc(CO)cc3)C2)c2ccccc21 | inactive
C[C@@H]1CN([C@H](C)CO)C(=O)c2c(c3ccccc3n2C)-c2ccccc2CO[C@H]1CN(C)C(=O)Nc1ccc(-c2ccccc2)cc1 | inactive
O=C(O)c1ccccc1-c1c2cc(I)c(=O)c(I)c-2oc2c(I)c(O)c(I)cc12 | active
C[C@@H]1CN([C@@H](C)CO)C(=O)c2cc(NS(C)(=O)=O)ccc2O[C@@H]1CN(C)Cc1ccc(C(=O)Nc2ccccc2N)cc1 | inactive
C[C@@H]1CN([C@@H](C)CO)C(=O)c2cccc(NC(=O)c3nc4ccccc4s3)c2O[C@H]1CN(C)S(=O)(=O)c1cn(C)cn1 | inactive
COc1ccc(NC(=O)N(C)C[C@H]2OCCCC[C@@H](C)Oc3ccc(NS(=O)(=O)c4ccc(Cl)cc4)cc3C(=O)N([C@@H](C)CO)C[C@@H]2C)cc1 | inactive
C[C@H]1CN([C@@H](C)CO)C(=O)c2cc(NC(=O)C3CCCCC3)ccc2O[C@@H]1CN(C)Cc1ccc(Cl)c(Cl)c1 | inactive
COc1ccc(NC(=O)Nc2ccc3c(c2)C(=O)N([C@H](C)CO)C[C@@H](C)[C@H](CN(C)Cc2ccc(Cl)c(Cl)c2)OCCCC[C@@H](C)O3)cc1 | active
CCc1nc2ccc(C(=O)NCCOc3ccc(OC)cc3)cn2c1N(CC)Cc1cccc(Br)c1 | inactive
